According to PubChem BioAssay AID504884 (Broad Institute, 2011):
In all, about 360,000 compounds went through this assay and about 230 (0.064%) were called active. This is one part of a sample in which actives are shown more often than they occur. A number with no mark means an inactive call. Rule as the data show it: active = activity above about 50% (passing the limit was not always enough); inconclusive = no clear call, values can overlap the other calls.

tested on: DNA topoisomerase I (Yersinia pestis CO92); assay: Yersinia pestis topoisomerase I inhibitors, primary screen, biochemical, cleavage product accumulation, plate reader, single point (AID 504884); conditions: Y. pestis Topo-I cleavage product accumulation, at 10 µM, hits give high values

Row | Structure (SMILES) | activity
1 | O=S(=O)(c1ccc(-c2ccno2)s1)N1CCCCC1 | 0.748%
2 | Cc1ccc(CNC(=O)CCS(=O)(=O)c2ccc3c(c2)CC(C)N3C(=O)C2CC2)o1 (configuration not stated) | 7.23%
3 | COc1ccc(C(CCN(Cc2ccc(OC)c(OC)c2)C(=O)CCl)c2ccccc2)cc1 (configuration not stated) | 12.3%
4 | CC(C)(C)N(Cc1ccccc1)C(=O)COC(=O)CCc1c[nH]c2ccccc12 | 1.59%
5 | CCCCCn1c(SCCC(C)C)nc2c1c(=O)[nH]c(=O)n2C | 112% (active)
6 | Cc1ccc2nc(-c3ccc(SCC(=O)Nc4cc(C)on4)nc3)[nH]c2c1 | 1.96%
7 | CC1CCCC(C)N1/N=C/c1ccccc1OC(F)F (configuration not stated) | -8.42%
8 | CCOc1ccc(S(=O)(=O)N2CCCCC2)cc1NC(=O)CN1CCCC1c1cccs1 (configuration not stated) | 9.92%
9 | Cc1ccc(S(=O)(=O)N2CCC(Oc3ccc(-n4cnnn4)cc3)CC2)cc1 | 9.39%
10 | Fc1ccc2cnc(-c3ccccc3)cc2c1 | 5.85%
11 | COc1ccc(CCNC(=O)C(=O)NCC2CCNCC2)cc1OC | 0.788%
12 | O=S(=O)(Nc1ccc(Cl)cn1)c1cnc(Cl)c(Br)c1 | 2.02%
13 | Cc1c(NC(=O)C(C)OC(=O)c2c3c(nc4ccccc24)CCC(C)C3)c(=O)n(-c2ccccc2)n1C (configuration not stated) | 3.41%
14 | CS(=O)(=O)c1sc(C(=O)NC(=S)Nc2ccc(OC(F)(F)F)cc2)c2c1C=CCC2 | 6.39%
15 | O=S(=O)(c1cccc2nonc12)N1CCN(c2cccc(Cl)c2)CC1 | 8.66%
16 | O=C(NC(c1ccc(Cl)cc1)P(=O)(Oc1ccccc1)Oc1ccccc1)OCc1ccccc1 (configuration not stated) | -6.44%
17 | CC1Cc2cc(/C(O)=C3\C(=O)C(=O)N(Cc4cccnc4)C3c3ccccc3F)ccc2O1 (configuration not stated) | 2.42%
18 | CCC1C=C(c2ccccc2)C=CN=C1N(CC)CC (configuration not stated) | 0.893%
19 | CCN(C(=O)COc1ccc(C(=O)c2ccccc2)cc1)c1ccccc1 | 51.2% (active)
20 | CCc1nc2c(OCCC3CCCCC3)cccn2c1N(C)C(=O)c1ccco1 | 31.3%
21 | CCC(=O)NC(Nc1cc(C)ccn1)(C(F)(F)F)C(F)(F)F | -7.52%
22 | Cc1cccn2c(CN(C)C3CCCc4ccccc43)c(C(=O)N3CCOCC3)nc12 (configuration not stated) | 42.2%
23 | COc1ccc(/C(=N\O)c2nccc3cc(OC)c(OC)cc23)cc1OC | 6.19%
24 | CCCC(C)C(=O)NCc1ccncc1 (configuration not stated) | 3.84%
25 | CN(CC(=O)N1CCN(c2ccccc2)CC1)S(=O)(=O)c1cccs1 | 3.69%

Row | Structure (SMILES) | activity
26 | Cc1cc(Cl)c(S(=O)(=O)NCc2cccnc2)cc1OCC(N)=O | -1.35%
27 | Cc1ccc(S(=O)(=O)NCC(=O)N2CCOCCOCCOCCOCC2)cc1 | 5.8%
28 | Cc1ccccc1-n1nnnc1SCCCC(=O)c1ccc(F)cc1 | 21.7%
29 | Cc1cc(SCC(=O)NCCN2C(=O)CSC2=O)nc2ccccc12 | 2.72%
30 | COCCN(C(=O)CC1CCCCC1)c1c(N)n(CC(C)C)c(=O)[nH]c1=O | -3.38%
31 | CSc1cccc(NC(=S)N(Cc2ccccc2)Cc2ccccn2)c1 | 9.55%
32 | COc1cc(C(=O)OCc2cc(=O)n3ccsc3n2)ccc1OC(C)C | 1.94%
33 | NC(Cc1ccc(F)cc1)c1csc(Nc2nncc3ccccc23)n1 (configuration not stated) | -11.6%
34 | COc1ccc(OC)c(CN2CCN(C(=O)CNC(=O)c3cc(C)cc(C)c3)CC2)c1 | 9.4%
35 | Fc1ccc(Br)cc1/C=N/n1cnnc1 | 1.69%
36 | c1ccc2cc(CCCc3cc4ccccc4cn3)ncc2c1 | 54.9% (active)
37 | COCC(C)n1c(C)cc(C(=O)COc2ccc(C)nc2[N+](=O)[O-])c1C (configuration not stated) | 8.7%
38 | CCOC(=O)c1nn(-c2cccc(C)c2)cc1C(=O)c1ccccc1 | 67.3% (active)
39 | CC(=O)c1ccc(NC(=O)C2CCCN2S(=O)(=O)c2cccs2)cc1 (configuration not stated) | -1.65%
40 | CN(C)/C=C(/C(=O)c1ccccc1Cl)S(C)(=O)=O | 3.93%
41 | Cc1cc(C(=O)O)c(S(C)(=O)=O)s1 | -6.33%
42 | CCCn1c(SCC(=O)c2ccc3c(c2)OCCO3)nnc1C(C)C | 9.18%
43 | Cc1cccc(OP(=O)(Nc2c(C)n(C)n(-c3ccccc3)c2=O)Oc2cccc(C)c2)c1 | 25.5%
44 | COc1ccc(CN2CCC(n3nccc3NC(=O)CCCc3ccccc3)CC2)cc1C | 18.3%
45 | C=C1c2cccc(OC)c2O[C@H](C(=O)OCC)[C@@H]1CCCCCC | 39%
46 | COc1cc(C(=O)OCCCN2CCOCC2)cc(OC)c1OC | -0.169%
47 | CCc1ccc(C(=O)OCC(=O)NCC(F)(F)F)cc1 | 7.38%
48 | O=C(NC1CCC(O)CC1)c1ccccc1OCc1ccc(F)cc1 (configuration not stated) | 1.15%
49 | CC(=O)Nc1ccc(Nc2ncnc3c2nnn3Cc2ccccc2Cl)cc1 | 2.24%
50 | CCc1ccc(OCC(O)CN2CCN(CCO)CC2)cc1 (configuration not stated) | 5.47%

Row | Structure (SMILES) | activity
51 | O=C(CSc1ncnc2c1oc1ccccc12)NC1CCCC1 | 2.5%
52 | O=C(CC1C(=O)NCCN1C(=O)c1ccc([N+](=O)[O-])cc1)Nc1cccc(Cl)c1 (configuration not stated) | -5.36%
53 | Cc1ccc(-n2ncc3c(Nc4cccc(C(=O)O)c4)ncnc32)cc1 | -7.17%
54 | CN(C)c1ccc(CNC2C3CC4CC(C3)CC2C4)cc1 (configuration not stated) | -0.886%
55 | CC1CN(/C=C/C(=O)C(F)(F)F)CC(C)O1 (configuration not stated) | 5.75%
56 | N#Cc1cccc(NC(=O)CCC2CCCC2)c1 | 0.569%
57 | N/C(=N\OC(=O)CCn1cccc(C(F)(F)F)c1=O)c1ccc(OC(F)(F)F)cc1 | 0.341%
58 | CCCC(C)C(=O)OCC(=O)Nc1c(Br)cc(C)cc1Br (configuration not stated) | 0.888%
59 | CC(C)C(NC(=O)OCc1ccccc1)C(=O)OCC(=O)N1C(C)CCCC1C (configuration not stated) | 15.6%
60 | COC(=O)CN1C(=O)[C@H]2[C@@H](C3CC3)N3C(=O)CN(Cc4ccc(-c5ccccc5)cc4)C(=O)[C@@]3(Cc3ccccc3)[C@H]2C1=O | 35.2%
61 | COc1ccc(CN2CCNC(=O)C2CC(=O)NCc2cn[nH]c2-c2ccccc2)c(F)c1 (configuration not stated) | 14.5%
62 | CCCCNC1(C#N)CCN(Cc2ccccc2)CC1 | -6.77%
63 | CC1(Oc2ccccc2-c2ccno2)CCN(Cc2ccc(-c3ccccc3)o2)C1 (configuration not stated) | 24%
64 | CC1CCN(S(=O)(=O)c2ccc(NC(=O)C3CC(=O)N(c4ccccc4)C3)cc2)CC1 (configuration not stated) | 71.3% (active)
65 | CC(C)CCNC(=O)C(C)N(C(=O)Cn1nnc(-c2ccc(F)cc2)n1)C1CCCC1 (configuration not stated) | 21.2%
66 | COC(=O)[C@H](C)[C@H]1C[C@]1(C)[C@H](NC(=O)OCc1ccccc1)c1ccccc1 | 16.4%
67 | Cc1cc(C)nc(/N=C2\NC(=O)CC(C(=O)O)N2c2ccc(Cl)cc2Cl)n1 (configuration not stated) | -1.83%
68 | Cc1cc(C)c(C(N)=O)c(Cl)n1 | 0.37%
69 | CC1(C)c2[nH]c3ccccc3c2C[C@H]2C(=O)N(N)CC(=O)N21 | -8.39%
70 | CN(C(=O)CSc1nnc(C2CC2)n1C)C1CCCc2ccccc21 (configuration not stated) | 9.61%
71 | Cc1cc2nc(C(F)(F)F)cc(-c3cccs3)n2n1 | -15.7%
72 | CN(C)c1ccc(C(=S)N2CCN(C(=S)Nc3ccc(Cl)cc3)CC2)cc1 | 3.46%
73 | COc1c(C)c2c(c(O)c1C/C=C(\C)CCC(=O)O)C(=O)OC2 | 5.68%
74 | Cc1nc(-c2ccc(F)cc2)c(CC(=O)N(C)CC(=O)Nc2c(C)cccc2C)s1 | 0.373%
75 | O=C1CC[C@H](O)CCN1[C@H](CSc1ccc(Br)cc1)Cc1ccccc1 | 10.9%

Row | Structure (SMILES) | activity
76 | FC(F)(F)C1CCCN(c2nsc3ccccc23)C1 (configuration not stated) | 4.11%
77 | CCCCn1c(N)c(N(CCOC)C(=O)COc2c(C)cccc2C)c(=O)[nH]c1=O | -2.82%
78 | COc1ccc(N=C2C=CC(=O)O2)cc1 | 1.67%
79 | COc1ccccc1CNC(=O)CNC(=O)c1cn(-c2ccccc2OC)c(=O)c2ccccc12 | 2.16%
80 | CC(C)Oc1ccc(CN2CCC2(C)C(=O)NCc2ccc(C(F)(F)F)cc2)cc1 (configuration not stated) | 15.8%
81 | CCN1CCN(c2cc3nc(C)n(Cc4ccccc4)c(=O)c3cc2NC(=O)c2ccccc2F)CC1 | 23.4%
82 | Cc1ccc2c(c1)C(c1ccccc1)N(C(=O)c1ccc(S(=O)(=O)N3CCOCC3)cc1)CC(=O)N2 (configuration not stated) | 3.57%
83 | O=C(CN1CCC(NC(=O)C2CC2)CC1)Nc1ccccc1[N+](=O)[O-] | 2.07%
84 | CCc1ccccc1NC(=O)CCOc1ccccc1 | 2.54%
85 | O=[N+]([O-])c1ccc(S(=O)(=O)Nc2cccc(-c3ccc(N4CCCC4)nn3)c2)cc1 | 21.6%
86 | COc1ccc(S(=O)(=O)NCC2CCCN(C(=O)c3occc3C)C2)cc1 (configuration not stated) | 0.202%
87 | Cc1cccc(OP(=O)(Oc2cccc(C)c2)OC(c2ccccc2)C(F)(F)F)c1 (configuration not stated) | 60.4% (active)
88 | CCC(CC)C(=O)Nc1c2c(nn1-c1ccc(C)cc1)CS(=O)(=O)C2 | -1.49%
89 | CN1C(C)(C)CC(NC(=O)CCC(=O)NC2CC(C)(C)N(C)C(C)(C)C2)CC1(C)C | -3.64%
90 | COc1ccc(-n2c(Cc3cccn3C)nnc2SCC(=O)Nc2cc(C)cc(C)c2)cc1 | 18.8%
91 | C[C@H](CO)N1C[C@H](C)[C@@H](CN(C)Cc2ccc(-c3ccccc3)cc2)Oc2ccc(NC(=O)Cn3cnnn3)cc2C1=O | 22.5%
92 | CC(OC(=O)c1ccccc1OCc1ccc(Cl)cc1)C(N)=O (configuration not stated) | 4.36%
93 | CC(=O)Oc1ccc(OC(C)=O)c2c1C1C=CC2CC1 | -5.11%
94 | Cc1cccc(OC(=O)c2sc3ncn(C)c(=O)c3c2C)c1 | -1.35%
95 | COC(=O)[C@@H]1C[C@@]2(O)[C@H](O)[C@H](O)[C@H](O)C[C@H]2N1Cc1ccc(C(C)(C)C)cc1 | 1.65%
96 | CC=CCn1c(SCCCc2ccccc2)nc2c1c(=O)[nH]c(=O)n2C | 14.6%
97 | Cc1ccc(N2C(=O)CC(NCc3ccc4c(c3)OCO4)C2=O)cc1Cl (configuration not stated) | 4.73%
